# Source: the supplement of paper PMC10811239
# Tested on: LEGO organoid PT (PTEN-/-; TP53-/-)
# Assay: bioluminescence (viable cell) signal fold change after vs before treatment, normalised to DMSO (ratio); higher = more tumour cell growth / less inhibition
# Conditions: 10 µM; treatment time 6 days
# Description: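 Luc2-labelled iPSC-derived glioblastoma-like organoids (LEGOs, genotypes PT = PTEN-/-;TP53-/-, PTCC = plus CDKN2A/B-/-, PTN = plus NF1-/-) were treated with 10 uM drug for 6 days (applied every other day) at 37 C. Bioluminescence imaging was done before treatment and 2 days after the last dose. BLI signals were normalised to the DMSO control on the same day and then to the pre-treatment signal (N=3).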
row,SMILES,bioluminescence
1,CCC1(c2ccc(N)cc2)CCC(=O)NC1=O (configuration not stated) [Aminoglutethimide],0.724
2,COc1cc2c(cc1OC)[C@@H]1CC(=O)[C@@H](CC(C)C)CN1CC2.COc1cc2c(cc1OC)[C@H]1CC(=O)[C@H](CC(C)C)CN1CC2 [Tetrabenazine],0.657
3,COc1ccc(C(CN(C)C)C2(O)CCCCC2)cc1.Cl (configuration not stated) [Venlafaxine hydrochloride],0.615
4,NCC1(CC(=O)O)CCCCC1 [Gabapentin],1.08
5,CC(C)c1cccc(C(C)C)c1O [Propofol],1.34
6,CC[C@@H](C(N)=O)N1CCCC1=O [Levetiracetam],0.803
7,CCN(C)C(=O)Oc1cccc([C@H](C)N(C)C)c1 [Rivastigmine],1.31
8,CN[C@@H]1C[C@H]2O[C@@](C)([C@@H]1OC)n1c3ccccc3c3c4c(c5c6ccccc6n2c5c31)C(=O)NC4 [Staurosporine],0.0178
9,O=C(O)CCCc1ccc(N(CCCl)CCCl)cc1 [Chloroambucil],1.03
10,Cc1cccc([C@H](C)c2cnc[nH]2)c1C.Cl [Dexmedetomidine HCl],0.872
11,NCC(CC(=O)O)c1ccc(Cl)cc1 (configuration not stated) [Baclofen],0.694
12,CCN(C)C(=O)Oc1cccc([C@H](C)N(C)C)c1.O=C(O)[C@H](O)[C@@H](O)C(=O)O [Rivastigmine tartrate],2.08
13,CC(C)C[C@H]1C(=O)N2CCC[C@H]2[C@]2(O)O[C@](NC(=O)[C@@H]3C[C@@H]4c5cccc6[nH]cc(c56)C[C@H]4N(C)C3)(C(C)C)C(=O)N12.CC(C)[C@@]1(NC(=O)[C@@H]2C[C@@H]3c4cccc5[nH]cc(c45)C[C@H]3N(C)C2)O[C@@]2(O)[C@@H]3CCCN3C(=O)[C@H](Cc3ccccc3)N2C1=O.CC(C)[C@H]1C(=O)N2CCC[C@H]2[C@]2(O)O[C@](NC(=O)[C@@H]3C[C@@H]4c5cccc6[nH]cc(c56)C[C@H]4N(C)C3)(C(C)C)C(=O)N12.CCC(C)[C@H]1C(=O)N2CCC[C@H]2[C@]2(O)O[C@](NC(=O)[C@@H]3C[C@@H]4c5cccc6[nH]cc(c56)C[C@H]4N(C)C3)(C(C)C)C(=O)N12.CS(=O)(=O)O [Dihydroergotoxine mesylate],0.998
14,Cc1n[nH]cc1-c1cc2[nH]c([C@@H]3CC4CCN3CC4)nc(=O)c2s1 [Simurosertib],1.6
15,CCOC(=O)c1cncn1[C@H](C)c1ccccc1 [Etomidate],1.09
16,Cl.Cn1c(CCCC(=O)O)nc2cc(N(CCCl)CCCl)ccc21 [Bendamustine hydrochloride],0.772
17,CN(C)C(=O)Oc1ccc[n+](C)c1.[Br-] [Mestinon],0.942
